Each structure is given as a SMILES string. The source made the active and inactive calls.
Note: test concentration not given here.

One test is described as follows: JC-1 mitochondrial signal, unstimulated MM1S myeloma – cell-based, JC-1 fluorescence, 24 h, 100 nL compound, profiling panel (AID 1170). Particulars: MM1S mitochondrial potential, higher = more signal.
The compound `CN(C)C(=O)[C@@]1(Cc2ccccc2CN=[N+]=[N-])N=C(c2ccc(OCCCO)cc2)O[C@H]1c1ccccc1CN=[N+]=[N-]` showed a z-score of -2.11.
The compound `CCCNC(=O)[C@@]1(c2ccc([N+](=O)[O-])cc2)CC(=O)N(C2CCCCC2)[C@@H]1c1ccc(CO)cc1` showed a z-score of 0.773.
Compound `CC(C)N1C(=O)C[C@@](C(=O)NCCCN(C)C)(c2ccc([N+](=O)[O-])cc2)[C@H]1c1ccc(CO)cc1` showed a z-score of 0.169.
For the compound `O=C1N(Cc2ccccc2)Cc2ccccc2[C@@H]2OC(c3ccc(OCCCO)cc3)=N[C@]12CCS(=O)(=O)c1ccccc1`, the z-score was -0.156.
As for `COC(=O)[C@@]1(Cc2ccc(OC)cc2)[C@@H]2C(=CC(=O)[C@H]2CC(=O)C(=O)N(C)C)CN1C(=O)c1ccccc1`, the z-score was -1.16.
In turn, `COc1ccc([Si](C)(C)[C@@H]2[C@@H](CC(=O)N3Cc4ccccc4C[C@H]3CO)O[C@]3(C(=O)N(C)c4ccccc43)[C@H]2C)cc1` returned a z-score of -2.28.
The same measure, in the same setting: in the case of `C=C[C@@H](COC(C)=O)N(C(=O)OC(C)(C)C)S(=O)(=O)c1ccc(Br)cc1` it was -0.624; in that of `C=CCOC(=O)[C@H]1[C@@H]2C(=O)O[C@@H](c3ccccc3)[C@@H](c3ccccc3)N2[C@@H](c2ccc(OCCOC(=O)[C@@H]3C[C@@H]4C(=O)N[C@@H](CCCCNC(C)=O)C(=O)N4[C@@H]3c3ccc(O)cc3)cc2)[C@]12C(=O)Nc1ccc(I)cc12`, -0.888; in that of `O=c1n(-c2ccccc2)c(=O)n2n1CC(COc1ccccc1)=C([C@H](O)CCc1ccccc1)[C@@H]2CO`, -1.98.
`CN(C)C(=O)[C@]1(CCS(=O)(=O)c2ccccc2)N=C(c2ccc(OCCCO)cc2)O[C@@H]1c1ccccc1N=[N+]=[N-]` showed a z-score of -0.809.
Same read-out and setting: in the case of `COC(=O)[C@@]1(Cc2ccccc2)[C@@H]2C(=CC(=O)[C@H]2CC(=O)C(=O)N(C)C)CN1C(=O)c1ccccc1` it was -2.68; in that of `CCOC(=O)C[C@H]1[C@H](OC(=O)Cc2ccc3c(c2)OCO3)[C@@H](NC(=O)Cc2ccc(OC)cc2)c2cc(OCCCO)ccc2N1C(=O)c1ccc2ccccc2n1`, 0.819; in that of `CC1CC/C=C\[C@H]2OC34C=CCN(C(C)C)C(=O)[C@H]3N(CCCCCCO)C(=O)[C@@H]4C2C(=O)O1` (stereo partly specified), -1.04.

The next test can be described thus: resazurin metabolic signal in A549 cells – cell-based, resazurin fluorescence, 24 h, PK04 Diversity Set, profiling panel (AID 1171). Particulars: A549 viability, higher = more signal, called active from +8 up or from −8 down.
On to `CCCCCCc1nc(C2CC2)cc2c1[Si](C(C)C)(C(C)C)OC2`, for which the z-score is -0.366 (inactive).
`COc1ccc([Si](C)(C)[C@H]2[C@H](CCO)O[C@@]3(C(=O)N(Cc4cccc(N5C(=O)COc6ccccc65)c4)c4ccccc43)[C@@H]2C)cc1`: the z-score is -2.14 (inactive).
Take `C=C(/C(=C/C[C@H](OC(=O)c1ccncc1)c1ccc(CO)o1)c1cc(C(=O)OC)ccc1OC)C(C)C`: the z-score was -0.18 (inactive).
Turning to `COC(=O)[C@@]1(Cc2ccccc2N=[N+]=[N-])N=C(c2ccc(OCCCO)cc2)O[C@H]1c1ccccc1N=[N+]=[N-]`, the z-score was -2.94 (inactive).
As to `O=C1O[C@H](c2ccccc2)[C@H](c2ccccc2)N2[C@H]1[C@@H](C(=O)Nc1nc3ccccc3s1)[C@]1(C(=O)Nc3ccccc31)[C@H]2c1ccc(OCCO)cc1`, the z-score was 0.0237 (inactive).
Take `C=CCC(OC(C)=O)[C@@H]1[C@@H](N(Cc2cc3ccccc3o2)C(=O)c2ccc(C)cc2)c2cc(OCCCO)ccc2N1C(=O)Cc1ccc(OC)cc1` (stereo partly specified): the z-score was 0.951 (inactive).
On to `C[C@@H]1ON(c2ccc(C(=O)OC(C)(C)C)cc2)[C@H](c2ccc(O)cc2)[C@H]1C(=O)N1C(=O)OC[C@H]1Cc1ccccc1`, for which the z-score was -1.31 (inactive).
On to `C=CCNC(=O)[C@H]1[C@@H]2C(=O)O[C@@H](c3ccccc3)[C@@H](c3ccccc3)N2[C@@H](c2ccc(O)cc2)[C@]12C(=O)Nc1ccc(C#CC3(O)CCCCCC3)cc12`, for which the z-score is 0.421 (inactive).
Turning to `CCCC[C@@H]1C[C@H]1[C@@H](NC(=O)Cc1ccccc1)c1ccc(-c2ccccc2)cc1`, the z-score was 0.261 (inactive).
`C=C(COC)/C(=C/C[C@H](OC(=O)c1ccncc1)c1ccccc1OCCO)c1cnc2ccccc2c1`: the z-score is 2.05 (inactive).
`[N-]=[N+]=Nc1ccccc1[C@@H]1OC(c2ccc(OCCCO)cc2)=N[C@]1(Cc1ccccc1)C(=O)NCC(O)CO` (stereo partly specified): the z-score was -0.545 (inactive).
With `CC(C)N1CC=CC23O[C@@H]4C=CCOC(=O)[C@@H]4[C@H]2C(=O)N(CCCO)[C@@H]3C1=O` (stereo partly specified), the z-score was 0.108 (inactive).
For the compound `CC(c1ccccc1)C(O)C1C=CC2C(=O)N(c3ccccc3)C(=O)C2N1Nc1ccc([N+](=O)[O-])cc1` (stereo unspecified), the z-score is 1.07 (inactive).
